# Records with an inconclusive call do not appear. A call without a number means that no potency is given here. The source made the active and inactive calls. Calls follow the shape of the dose curve; as a rule, active = well fitted inhibition curve with a large enough effect; inconclusive = small, poorly fitted or top-dose-only effect; inactive = flat fitted curve, though single readings scatter.
# How the values were obtained:
# Test in all cases: qHTS profiling for inhibitors of Plasmodium falciparum proliferation (AID 504749); also: nearly all actives have a fitted effect of over 60% in size
# AA1029 = conditions: P. falciparum in erythrocytes, SYBR Green DNA, 72 h; series mostly up to 28.7 µM
# Outline: (§1)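 Three-day growth assay of blood-stage parasites in erythrocytes (0.3% parasitemia, 2.5% hematocrit) at 37 C, 5% CO2, quantified by SYBR Green DNA staining after overnight detergent lysis.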
# ATS95 = conditions: P. falciparum in erythrocytes, SYBR Green DNA, 72 h; series mostly up to 28.7 µM
# Outline: as §1
# CP185 = conditions: P. falciparum in erythrocytes, SYBR Green DNA, 72 h; series mostly up to 28.7 µM
# Outline: as §1
# CP191 = conditions: P. falciparum in erythrocytes, SYBR Green DNA, 72 h; series mostly up to 28.7 µM
# Outline: as §1
# CP217 = conditions: P. falciparum in erythrocytes, SYBR Green DNA, 72 h; series mostly up to 28.7 µM
# Outline: as §1
# CP238 = conditions: P. falciparum in erythrocytes, SYBR Green DNA, 72 h; series mostly up to 28.7 µM
# Outline: as §1
# CP250 = conditions: P. falciparum in erythrocytes, SYBR Green DNA, 72 h; series mostly up to 12.8 µM
# Outline: as §1
# CP252 = conditions: P. falciparum in erythrocytes, SYBR Green DNA, 72 h; series mostly up to 12.8 µM
# Outline: as §1
# CP256 = conditions: P. falciparum in erythrocytes, SYBR Green DNA, 72 h; series mostly up to 28.7 µM
# Outline: as §1
# CP262 = conditions: P. falciparum in erythrocytes, SYBR Green DNA, 72 h; series mostly up to 28.7 µM
# Outline: as §1
# CP286 = conditions: P. falciparum in erythrocytes, SYBR Green DNA, 72 h; series mostly up to 28.7 µM
# Outline: as §1
# CP335 = conditions: P. falciparum in erythrocytes, SYBR Green DNA, 72 h; series mostly up to 12.8 µM
# Outline: as §1
# HB3 = conditions: P. falciparum in erythrocytes, SYBR Green DNA, 72 h; series mostly up to 28.7 µM
# Outline: as §1
# N140 = conditions: P. falciparum in erythrocytes, SYBR Green DNA, 72 h; series mostly up to 28.7 µM
# Outline: as §1
# PAD = conditions: P. falciparum in erythrocytes, SYBR Green DNA, 72 h; series mostly up to 28.7 µM
# Outline: as §1
# SC27B = conditions: P. falciparum in erythrocytes, SYBR Green DNA, 72 h; series mostly up to 28.7 µM
# Outline: as §1
# CP192 = conditions: P. falciparum in erythrocytes, SYBR Green DNA, 72 h; series mostly up to 28.7 µM
# Outline: as §1
# CP194 = conditions: P. falciparum in erythrocytes, SYBR Green DNA, 72 h; series mostly up to 28.7 µM
# Outline: as §1
# CP201 = conditions: P. falciparum in erythrocytes, SYBR Green DNA, 72 h; series mostly up to 28.7 µM
# Outline: as §1
# DIV30 = conditions: P. falciparum in erythrocytes, SYBR Green DNA, 72 h; series mostly up to 28.7 µM
# Outline: as §1
# Potency is read from the fitted curve at half-maximal effect.
Compound,Potency (AA1029),Potency (ATS95),Potency (CP185),Potency (CP191),Potency (CP217),Potency (CP238),Potency (CP250),Potency (CP252),Potency (CP256),Potency (CP262),Potency (CP286),Potency (CP335),Potency (HB3),Potency (N140),Potency (PAD),Potency (SC27B),Potency (CP192),Potency (CP194),Potency (CP201),Potency (DIV30)
C[C@]12CC[C@H](O)CC1=CCC1C2CC[C@]2(C)C(=O)CC[C@@H]12 (stereo not given in full),inactive,inactive,inactive,inactive,inactive,inactive,inactive,inactive,inactive,inactive,inactive,inactive,inactive,inactive,inactive,inactive,–,–,–,–
CCCC[N+]1(C)C2CC(OC(=O)C(CO)c3ccccc3)CC1C1OC12 (stereo not given),inactive,inactive,inactive,inactive,inactive,inactive,inactive,inactive,inactive,inactive,inactive,inactive,inactive,inactive,inactive,inactive,inactive,inactive,inactive,inactive
CCNC[C@H](O)c1cccc(O)c1,inactive,inactive,inactive,inactive,inactive,inactive,inactive,inactive,inactive,inactive,inactive,inactive,inactive,inactive,inactive,inactive,inactive,inactive,inactive,inactive
ClC1=C(Cl)C2(Cl)C3C4CC(C5OC45)C3C1(Cl)C2(Cl)Cl (stereo not given),inactive,–,inactive,inactive,inactive,inactive,inactive,inactive,inactive,–,–,–,inactive,inactive,inactive,inactive,inactive,inactive,inactive,inactive
CCN(CC)C(=O)N[C@@H]1C[C@@H]2c3cccc4[nH]cc(c34)C[C@H]2N(C)C1,–,–,–,–,–,–,–,–,2240 nM (active),–,–,–,–,–,–,–,–,–,–,–
CC(C)c1c(CN(C)[C@@H](C)Cc2ccccc2)n(C)n(-c2ccccc2)c1=O,inactive,inactive,inactive,inactive,inactive,inactive,inactive,inactive,inactive,inactive,inactive,inactive,inactive,inactive,inactive,inactive,inactive,inactive,inactive,inactive
CN(C)C(=O)Oc1cc(OC(=O)N(C)C)cc([C@@H](O)CNC(C)(C)C)c1,inactive,inactive,inactive,inactive,inactive,inactive,inactive,inactive,inactive,inactive,inactive,inactive,inactive,inactive,inactive,inactive,inactive,inactive,inactive,inactive
C[N+]1(C)[C@@H]2CC[C@H]1CC(OC(=O)[C@@H](CO)c1ccccc1)C2 (stereo not given in full),inactive,inactive,inactive,inactive,inactive,inactive,inactive,inactive,–,inactive,inactive,inactive,inactive,inactive,inactive,inactive,inactive,inactive,inactive,inactive
CC[C@@]1(c2ccc(N)cc2)CCC(=O)NC1=O,inactive,inactive,inactive,inactive,inactive,inactive,inactive,inactive,inactive,inactive,inactive,inactive,inactive,inactive,inactive,inactive,inactive,inactive,inactive,inactive
C[C@@]12CCC(=O)C=C1C=C[C@H]1[C@H]3CC[C@](O)(CCC(=O)O)[C@]3(C)CC[C@@H]12,inactive,inactive,inactive,inactive,inactive,inactive,inactive,inactive,inactive,inactive,inactive,inactive,–,inactive,inactive,inactive,inactive,inactive,inactive,inactive
C[C@H](N)[C@@H](O)c1ccccc1,inactive,inactive,inactive,inactive,inactive,inactive,inactive,inactive,inactive,inactive,inactive,inactive,inactive,inactive,inactive,inactive,inactive,inactive,inactive,inactive
C[N+]1([O-])[C@@H]2CC(OC(=O)[C@@H](CO)c3ccccc3)C[C@@H]1[C@H]1O[C@H]12 (stereo not given in full),inactive,inactive,inactive,inactive,inactive,inactive,inactive,inactive,inactive,inactive,inactive,inactive,inactive,inactive,inactive,inactive,inactive,inactive,inactive,inactive
CC1=C2[C@@H]3OC(=O)[C@@H](C)[C@@H]3CC[C@]2(C)C=CC1=O,–,inactive,–,–,–,–,–,–,–,inactive,inactive,inactive,inactive,–,–,–,inactive,inactive,inactive,inactive

# Source: PubChem BioAssay (NCATS)
